Test results: PubChem BioAssay AID720517 (National Center for Advancing Translational Sciences (NCATS), 2013)
Inconclusive results are not listed. Entries that show only a call come without a potency. Calls of active or inactive are those of the source. Calls come from the whole dose curve; as a rule, active = well fitted activation curve with a large enough effect; inconclusive = small, poorly fitted or top-dose-only effect; inactive = flat fitted curve, though single readings scatter.

assay: qHTS for Inhibitors of Cell Surface uPA Generation: FP59 Counterscreen for Cherry-picked Compounds; settings: FP59 anthrax toxin cytotoxicity counterscreen, cells; series mostly up to 115 µM

Row | SMILES | Potency
1 | O=S(=O)(/N=C(/c1ccccc1)N1CCOCC1)c1ccc(F)cc1F | inactive
2 | COc1ccc(C2=Nc3ccccc3C2(O)CCN2C(=O)c3ccccc3C2=O)cc1 (stereo not given) | inactive
3 | Cc1ccc(NC(=O)CC2OC(=O)c3ccccc32)cc1S(=O)(=O)N1CCOCC1 (stereo not given) | inactive
4 | O=C(COc1ncnc2sccc12)Nc1cccc(S(=O)(=O)N2CCCC2)c1 | inactive
5 | CCCCn1c(=NC(=O)c2ccco2)c(C(=O)OCC)cc2c(=O)n3cccc(C)c3nc21 | inactive
6 | Cc1cccc(NC(=O)c2cc3c(=O)n4ccccc4nc3s2)c1 | inactive
7 | C=CCN1C=C2C(=O)C(C)(OC(=O)c3cnc4ccccc4n3)C(=O)C=C2C=C1/C=C/COC (stereo not given) | inactive
8 | Cn1c(=O)c(=O)n(C)c2cc(S(=O)(=O)CCC(=O)Nc3ccc(F)cc3)ccc21 | inactive
9 | C[C@H](O)[C@@H]1C(=O)N2CCc3ccc(-c4cccc(F)c4)cc3[C@@H]2C[C@@H]1N(C)C(=O)C(C)(C)C | inactive
10 | CC(C)N1CCc2c(sc(NC(=O)Cc3ccccc3)c2C(N)=O)C1 | inactive
11 | CC1(CC(=O)N/N=C/c2cc(Br)c(O)cc2O)OCCO1 | inactive
12 | COc1ccc(S(=O)(=O)c2c(O)c3ccc(C(=O)Nc4ccccc4)cc3[nH]c2=O)cc1 | inactive
13 | Cc1cc(SCc2ccc(Cl)cc2)nc(=O)[nH]1 | inactive
14 | O=C1[C@H]2[C@@H](c3ccc(F)cc3)N3C(=O)N(c4cccc(Br)c4)C(=O)[C@@]3(Cc3ccc(Cl)cc3)[C@H]2C(=O)N1C1CCCCC1 | inactive
15 | CCc1ccccc1N(CC(=O)N1CCCC1)S(C)(=O)=O | inactive
